Measured values taken from PubChem BioAssay (Tox21).
Inconclusive results are not listed. Values without a mark were called inactive. The source made the active and inactive calls. Calls come from the whole dose curve.
% is set by controls: 0 for no effect and ±100 for the full control effect.

The compounds below were run against Beta-2 adrenergic receptor (Homo sapiens) (UniProt P07550) (assay: Adrenergic beta2 receptor (ADRB2) small molecule agonists, cell-based qHTS assay (AID 1963593)). Conditions: CHO-ADRB2 cells, cAMP HTRF, 30 min; series mostly up to 92.4 µM; activation: at the top concentration.
Sequence of Beta-2 adrenergic receptor (Homo sapiens) (P07550 whole entry, looked up): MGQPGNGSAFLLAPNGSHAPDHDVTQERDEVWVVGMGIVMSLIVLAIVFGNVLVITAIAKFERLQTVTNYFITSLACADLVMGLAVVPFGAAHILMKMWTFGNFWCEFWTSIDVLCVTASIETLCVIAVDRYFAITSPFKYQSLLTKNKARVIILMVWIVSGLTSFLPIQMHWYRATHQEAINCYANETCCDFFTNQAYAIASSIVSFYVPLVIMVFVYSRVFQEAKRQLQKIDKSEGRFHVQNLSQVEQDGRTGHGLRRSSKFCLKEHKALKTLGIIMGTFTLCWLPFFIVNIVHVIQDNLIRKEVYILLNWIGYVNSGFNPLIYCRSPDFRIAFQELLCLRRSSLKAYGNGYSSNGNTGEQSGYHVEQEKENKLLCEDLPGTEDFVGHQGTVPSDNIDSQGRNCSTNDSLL
Description: National Center for Advancing Translational Sciences [NCATS]
Division of Preclinical Innovation [DPI]
U.S. Environmental Protection Agency [EPA]
National Institutes of Environmental Health Sciences [NIEHS]
National Toxicology Program [NTP]
U.S. Food and Drug Administration [FDA]
Beta adrenergic receptors (Beta-ARs) belong to the G-protein coupled receptor (GPCR) superfamily, includes three subtypes - beta1, beta2, and beta3. Beta1-AR is the predominant receptor subtype expressed in the heart, and beta2-AR is expressed in the kidney, lung, blood vessel and in the heart, and beta3 is found in the adipocytes. Beta1 and 2 ARs couple to Gs protein and elevate cyclic adenosine mono phosphate (cAMP), which activates protein kinase A and leads to the downstream signaling responsible for the physiological actions. Beta-AR agonists or antagonists are the most prescribed therapeutic agents for heart failure and asthma, and these were one of the first target receptors for the rational drug design. Tox21 10K compound library was screened using the cAMP-Gs dynamic assay (Cisbio Bioassays, Shelton, CT) to identify agonists/antagonists of the Gs-coupled human adrenergic, beta2 receptor (ADRB2) in the CHO-ADRB2 cell line (Codex BioSolutions, Inc. Gaithersburg, MD), which stably over-expresses ADRB2. The principle of cAMP-Gs dynamic assay is based on HTRF technology, which facilitates the fluorescence resonance energy transfer (FRET) between donor Europium cryptate and acceptor d2-labeled cAMP. The cAMP generated within cells competes with the red acceptor, d2-labled cAMP, for binding to the monoclonal anti-cAMP-cryptate (Europium donor). An increase in intracellular cAMP leads to the disruption of FRET signal, and the signal is inversely proportional to the cAMP concentration. Isoproterenol HCl (Sigma-Aldrich, St. Louis, MO) was used as a positive control in the screening.
Tox21 Assay Protocol Summary:
CHO-ADRB2 cells were dispensed at 1,000/well in 4uL assay medium into white/solid 1536-well plates (Greiner Bio-One North America Inc., Monroe, NC) using a Multidrop Combi dispenser (ThermoFisher Scientific, Waltham, MA). The assay plates were incubated at 37C and 5% CO2 for an overnight (18-20hr). Then positive control and test compounds dissolved in DMSO were transferred to the assay plates at 23nL using a Pintool station (Wako, San Diego, CA). Following the compound and positive control transfer, 1uL stimulation mix containing 100uM IBMX and 25uM Ro-20-1724 was added to each well of the assay plates using BioRAPTR Flying Reagent Dispenser (FRD, Beckman Coulter, Brea, CA). The assay plates were incubated at room temperature for 0.5hr. Then 2.5ul each d2-labled cAMP and anti-cAMP-cryptate solutions were added separately to each well of the assay plates using an FRD and the assay plates were incubated at room temperature for 1hr.
`CCCCOCCOCCSC#N` was tested, and the “activation” value was 2.26% [at 42.5 µM].
In the case of `ClC/C=C/CCl`, the “activation” value is reported as 0.293%.
With `OCc1cccc(Oc2ccccc2)c1` the “activation” value was 9.49%.
`O=C(O)c1cccc([N+](=O)[O-])c1` was tested, and the “activation” value was -48.3%.
In the case of `c1ccc2cc3c(ccc4ccccc43)cc2c1`, the Potency is reported as “inactive”.
In the case of `C/C=C(C)/C=C/C=C(C)C`, the Potency is reported as “inactive”.
For `NC(CO)(CO)CO`, the “activation” value was -15%.
`C[N+](C)(C)CCCCCC[N+](C)(C)C` was tested, and the “activation” value was -7.93% [at 42.5 µM].
In the case of `c1ccc2c(c1)ccc1cc3c(ccc4ccccc43)cc12`, the “activation” value is reported as 1.73% [at 42.5 µM].
`CCCCCCCCCCCCCC(=O)OC(C)C` was tested, and the Potency was “inactive”.
In the case of `COC(=O)c1cccc(C(=O)OC)c1`, the “activation” value is reported as -2.61%.
With `CN1C(=O)CC[C@H]1c1cccnc1` the “activation” value was -18.4% [at 42.5 µM].
In the case of `CC(=O)OC(C)C`, the “activation” value is reported as -6.47%.
With `COc1ccc2[nH]cc(CCNC(C)=O)c2c1` the Potency was “inactive”.
For `Fc1ccc(Br)cc1`, the “activation” value was 16.5%.
`O=C(O)c1cc(C(=O)O)cc(S(=O)(=O)O)c1` was tested, and the “activation” value was -31.4%.
In the case of `CCCCC(CC)COC(=O)c1ccc(C(=O)OCC(CC)CCCC)cc1` (stereo not given), the Potency is reported as “inactive”.
In the case of `OC[C@@H](O)[C@H](O)[C@H](O)[C@@H](O)CO`, the “activation” value is reported as 3.75% [at 42.5 µM].
`CCCCC(=O)O` was tested, and the “activation” value was -0.185%.
For `CC(=O)[C@@]1(O)CC[C@H]2[C@@H]3C[C@H](C)C4=CC(=O)C=C[C@]4(C)[C@@]3(F)[C@@H](O)C[C@@]21C`, the Potency was “inactive”.
For `NC(=O)OCC(COC(N)=O)c1ccccc1`, the “activation” value was 9.5%.
With `O=C(O)CS` the “activation” value was -3.99%.
For `c1ccc2n[nH]nc2c1`, the “activation” value was 0.983%.
In the case of `CN/C(=C\[N+](=O)[O-])NCCSCc1csc(CN(C)C)n1`, the “activation” value is reported as 0.425% [at 42.5 µM].
For `O=S1(=O)CCCO1`, the Potency was “inactive”.
`CC(=O)O[C@]1(C(C)=O)CC[C@H]2[C@@H]3C=C(Cl)C4=CC(=O)[C@@H]5C[C@@H]5[C@]4(C)[C@H]3CC[C@@]21C` was tested, and the Potency was “inactive”.
In the case of `C=CC(C)(C)C`, the Potency is reported as “inactive”.
`O=C(O)CCCC(=O)O` was tested, and the Potency was “inactive”.
`O=c1ccc2ccccc2o1` was tested, and the “activation” value was 8.77% [at 42.5 µM].
In the case of `O=C(O)c1ccc(C(=O)O)cc1`, the “activation” value is reported as 0.538%.
For `CCCN(CCC)S(=O)(=O)c1ccc(C(=O)O)cc1`, the “activation” value was -39.7%.
`CC(CCl)OP(=O)(OC(C)CCl)OC(C)CCl` (stereo not given) was tested, and the “activation” value was -30.2%.
In the case of `COCC(=O)O`, the “activation” value is reported as -8.65%.
`C[C@H]1C[C@H]2[C@@H]3CCC4=CC(=O)C=C[C@]4(C)[C@@]3(F)[C@@H](O)C[C@]2(C)[C@@]1(O)C(=O)CO` was tested, and the “activation” value was -15.6% [at 42.5 µM].
In the case of `CCC(O)OCCCOC` (stereo not given), the “activation” value is reported as 39.4%.
For `O=C(Oc1ccccc1)c1ccccc1O`, the Potency was “inactive”.
In the case of `Cc1ccc(S(=O)(=O)NCl)cc1`, the “activation” value is reported as 5.07%.
With `O=c1c(O)c(-c2ccc(O)c(O)c2)oc2cc(O)cc(O)c12` the “activation” value was -15.9% [at 42.5 µM].
`CC/C(C)=N/O` was tested, and the “activation” value was -19%.
With `CC(C)=CCC/C(C)=C/CO` the Potency was “inactive”.
